Test results as given in PubChem BioAssay (NCI).
About 83,000 compounds went through this panel and 20% of them were active in at least one assay; those are over-represented in the sample as a whole.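 The endpoint reported here, percent growth, reads 100 for growth as untreated, 0 for no net growth and -100 for all cells dead.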 Values without a mark were called inactive. Active and inactive are the calls of the source. Rule for the calls: active = growth percent below 10; inactive = the rest.

Assays:
Experiment in all cases: NCI-60 one-dose screen, 48 h (100 = growth as untreated, 0 = no growth, -100 = all killed)
Details in all cases: 10 µM unless noted
EKVX NSCLC = test system: EKVX NSCLC
SN12C renal = test system: SN12C renal
UO-31 renal = test system: UO-31 renal
TK-10 renal = test system: TK-10 renal
ACHN renal = test system: ACHN renal
CAKI-1 renal = test system: CAKI-1 renal
A498 renal = test system: A498 renal
CCRF-CEM leukemia = test system: CCRF-CEM leukemia
MOLT-4 leukemia = test system: MOLT-4 leukemia
SR leukemia = test system: SR leukemia

| Compound | growth (EKVX NSCLC) | growth (SN12C renal) | growth (UO-31 renal) | growth (TK-10 renal) | growth (ACHN renal) | growth (CAKI-1 renal) | growth (A498 renal) | growth (CCRF-CEM leukemia) | growth (MOLT-4 leukemia) | growth (SR leukemia) |
| --- | --- | --- | --- | --- | --- | --- | --- | --- | --- | --- |
| Cc1sc2ncn(CC(=O)Nc3ccc(S(N)(=O)=O)cc3)c(=O)c2c1C | 95.8% | 98.6% | 73.1% | 109% | 103% | 95.4% | 100% | 105% | 102% | 117% |
| Cn1c2c(c(=O)[nH]c1=O)NC1=C(C(=O)c3ccccc31)C1(C=C(O)c3ccccc31)N2 (stereo not given) | 95.7% | 108% | 77.6% | 134% | 89.7% | 86% | 143% | 107% | 121% | 47.6% |
| COc1ccc(Cn2cc(Cn3c(=O)c(-c4nc5ccccc5[nH]4)cc4ccccc43)nn2)c(OC)c1OC | 30.8% | 18.7% | 18.2% | 33.9% | 35% | 21.7% | -27.4% (active) | 22.6% | 17.9% | 21.8% |
| Fc1cccc(COc2ccc(Nc3ncnc4onc(-c5ccccc5)c34)cc2)c1 | 32.9% | 22.3% | 18.6% | 49.1% | 37.1% | 37.5% | -22.4% (active) | 20.1% | 15.4% | 26.1% |
| COc1cc(/C=C/C(=O)c2ccc(Nc3nc(NCCO)nc(N4CCOCC4)n3)cc2)cc(OC)c1OC | 21.7% | 16.3% | 25.4% | 35.3% | 23.3% | 23.6% | 2.25% (active) | 3.64% (active) | 0.216% (active) | 17.4% |
| COc1cc(/C=C2\CN(C)C/C(=C\c3cc(CN4CCCCC4)c(O)c(OC)c3)C2=O)cc(CN2CCCCC2)c1O | 46% | 38.2% | 57% | 57.6% | 39% | 55.9% | 71.1% | 19.9% | 16.5% | 28.5% |
| CCOC(=O)C1=C(C)c2ccc(OC)c(OC)c2C1 | 98.8% | 108% | 95.5% | 87.2% | 103% | 100% | 96.3% | 93% | 87.7% | 73.4% |
| Oc1[nH]c2ccccc2c1N=Nc1nnc2n1N=C(c1ccccc1)CS2 | 87.7% | 99.1% | 100% | 94% | 94.8% | 79.4% | 92.9% | 96.6% | 88% | 77.3% |
| Cc1ccc(Cc2cnc(NC(=O)CN3C(=O)/C(=C\c4ccccc4)SC3=S)s2)cc1 | 98.1% | 96.6% | 89.4% | 106% | 101% | 95.5% | 109% | 107% | 104% | 114% |
| Clc1ccc(COc2ccc(Nc3ncnc4onc(-c5ccccc5)c34)cc2)cc1 | 95.6% | 87.8% | 90.5% | 91.4% | 41.7% | 84.6% | 69.2% | 73.2% | 85.9% | 43.8% |
| NCCOc1ncccc1/C=C1\c2ccccc2-c2ccc(F)cc21 | 51.9% | 2.42% (active) | -17.5% (active) | 22.4% | -20.8% (active) | 12.8% | 18.9% | 6.8% (active) | 2.25% (active) | 9% (active) |
| O=S(=O)(Nc1ncccn1)c1ccc(NC2Nc3nc4ccccc4nc3S2)cc1 (stereo not given) | 90.7% | 97.7% | 78.5% | 109% | 98.5% | 94% | 99.3% | 104% | 99.7% | 102% |
| O=C1Nc2ccccc2/C1=C/c1cccs1 | 73.2% | 89.9% | 62.2% | 134% | 86.7% | 90.4% | 106% | 97.2% | 102% | 121% |
